Screens as filed in PubChem.
uPA generation – qHTS for Inhibitors of Cell Surface uPA Generation | cell surface uPA generation assay, qHTS | Potency, µM (series often up to 38.3 µM), for inactives: at the top dose activity change, negative = inhibition, usual class: inhibitors | hit rate 0.31% among 330,000 | AID 540303, 2011; active = well fitted inhibition curve with a large enough effect; inconclusive = small, poorly fitted or top-dose-only effect; inactive = no such curve, though single readings can be large or run the other way; tested in mouse RAW 264.7 cells; also: potency is read from the fitted curve at half-maximal effect; % is scaled to controls: 0 for no effect and ±100 for the full control effect; nearly all actives have a fitted effect of over 55% in size
Mm-Cpn inhibitor – Inhibitors of TCP-1 ring complex (TRiC) of Methanococcus maripaludis (MmCpn): qHTS. purified Mm-Cpn ATPase, ADP Transcreener TR-FRET. Potency, µM (highest dose often 76.9 µM), inactives show at the highest dose activity, negative = inhibition, actives largely listed as inhibitors. Chaperonin Mm-Cpn (Methanococcus maripaludis). AID 504842, 2011. hit rate 0.031% among 330,000; also: potency is read from the fitted curve at half-maximal effect; % is scaled to controls: 0 for no effect and ±100 for the full control effect; nearly all actives have a fitted effect of over 80% in size
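Eu-cryptate anti-ADP/ADP-d2 competition gives a ratio inversely related to ADP. Enzyme at 25 nM was pre-exposed to compound for 10 min, then given 10 uM ATP for 30 min, 37°C throughout.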
MBNL1-CUG inh – qHTS Assay for Inhibitors of MBNL1-poly(CUG) RNA binding; Muscleblind-like protein 1 (Homo sapiens), Q9NR56; TR-FRET MBNL1-His/biotin-(CUG)12 binding, 665/545 ratio; Potency, µM (doses to about 57.5 µM), without a hit: at the highest dose activity change, negative = inhibition, most hits filed as inhibitors; hit rate 0.036% among 280,000; AID 2675, 2010; active = well fitted inhibition curve with a large enough effect in the signal ratio, with a control signal flat, not every such curve was filed as active; inconclusive = small, poorly fitted or top-dose-only effect, or effect the other way, or a change in a side signal; inactive = no such curve, though single readings can be large or run the other way; the % refers to the signal ratio; also: potency is read from the fitted curve at half-maximal effect; % is scaled to controls: 0 for no effect and ±100 for the full control effect
Target sequence (Q9NR56 whole entry, looked up): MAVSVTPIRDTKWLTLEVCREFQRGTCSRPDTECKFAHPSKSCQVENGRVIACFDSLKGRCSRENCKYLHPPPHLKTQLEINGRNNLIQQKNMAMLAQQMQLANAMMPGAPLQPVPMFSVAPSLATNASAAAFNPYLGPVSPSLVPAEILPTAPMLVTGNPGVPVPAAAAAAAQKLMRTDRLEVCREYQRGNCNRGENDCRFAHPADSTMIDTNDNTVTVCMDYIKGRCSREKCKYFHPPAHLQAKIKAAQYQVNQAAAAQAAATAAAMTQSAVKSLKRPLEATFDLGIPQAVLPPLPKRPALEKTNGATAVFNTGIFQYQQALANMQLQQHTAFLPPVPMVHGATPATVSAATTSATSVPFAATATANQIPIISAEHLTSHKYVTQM
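Inhibition of protein-RNA binding appears as loss of TR-FRET between terbium anti-His antibody on MBNL1-His and streptavidin-XL665 on biotin-(CUG)12. Activity is normalized to buffer-only and uninhibited-complex controls.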
CCT chaperon mod – High-Throughput Screening for Modulators of Cytosolic Chaperonin Activity. AID 651819, 2012. activity change, % (test concentration not listed), hits read low. hit rate 0.3% among 360,000. purified chaperonin ATPase assay, HTRF ADP detection, 30 min; in the data active = activity change below about -30%; also: % is scaled to controls: 0 for no effect and ±100 for the full control effect
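First, chaperonin was dispensed at 40 nM or 20 nM final depending on batch activity. Next, compounds were pinned at 76 uM and ATP added at 10 uM. After 30 min at 37 °C, ADP detection reagents ran 30 min at ambient temperature.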
Akt phos inh – HTS Assay for Inhibitors of Akt Phophorylation: Primary Screen; activity change, % for hits at 50 µM; hit rate 0.32% among 360,000; Neuro2A IGF-stimulated pAkt S473 HTRF, 20 min; stronger effect = lower value; in the data active = activity change below about -80%; inconclusive = mostly about -51% to -80%; also: % is scaled to controls: 0 for no effect and ±100 for the full control effect
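Single-point screen (50 µM final compound) in Neuro2A cells stimulated 20 min with 6 nM IGF at 37 deg C. After lysis, Ser473-phosphorylated Akt read by HTRF (ex 330 nm, em 615/665 nm) as the 665/615 ratio.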
Epigenetic derep – Quantitative High-Throughput Screen for Regulators of Epigenetic Control | Potency, µM (doses to about 53.9 µM), inactives show at the top dose GFP activation, most hits filed as activators | hit rate 0.2% among 280,000 | AID 1865, 2009 | murine LDR cells, GFP reporter derepression, 30 h; also: potency is read from the fitted curve at half-maximal effect; % of control where 0% means no effect; nearly all actives have a fitted effect of over 60% in size
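Reporter derepression read as number of fluorescent GFP-positive objects, 20-120 um in size, counted by laser-scanning cytometer. Mouse LDR line with an epigenetically silenced CMV-GFP locus; compound incubation 30 h, 37 C.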
* = called active by the depositor; i = inactive; ? = inconclusive; · = no result given. An excerpt weighted towards active compounds, which were near 0.97% of everything screened. Unless noted, calls follow the shape of the dose curve; as a rule, active = well fitted curve in the direction sought with a large enough effect; inconclusive = small, poorly fitted or top-dose-only effect, or another doubt; inactive = no such curve, though single readings can be large; an effect the other way counts as inactive or inconclusive.

SMILES	uPA generation	Mm-Cpn inhibitor	MBNL1-CUG inh	CCT chaperon mod	Akt phos inh	Epigenetic derep
CC1Sc2ccc(S(=O)(=O)N3CCC(C(=O)N(C)Cc4ccco4)CC3)cc2NC1=O (stereo not given)	-5.3%	3.0%	-0.7%	1.5	i	·
CNC(=O)c1c(NC(=O)c2nc(SCc3ccc(C)cc3)ncc2Cl)sc2c1CCCC2	·	·	·	·	·	22.4µM*
COc1ccc(/C=C2\CCCc3c2nc2ccccc2c3C(=O)O)cc1OC	·	-5.1%	?	·	·	4.7%
Cc1cc(C(=O)NP(=O)(N2CC(C)OC(C)C2)N2CC(C)OC(C)C2)c(C)n1C1CC1 (stereo not given)	-2.2%	2.9%	3.4%	4.9	i	-4.2%
CCCNC(=O)C1(C)CCCN(C(=O)c2cc(F)ccc2C)C1 (stereo not given)	·	·	·	-0.3	i	·
CC[C@]12CCCN3CCc4c(n(c5ccccc45)C(=O)C1)[C@@H]32	3.16µM*	-3.3%	·	0.1	i	·
COc1cccc(/C=C/C(=O)OCC(=O)N2c3ccccc3CC2C)c1OC (stereo not given)	0.8%	-8.1%	·	-7.3	i	·
CCOc1ccc(N2CC(NC(=O)CCc3ccccc3)CC2=O)cc1 (stereo not given)	·	·	·	·	·	1.2%
O=C(Cn1cnc2ccccc21)Nc1ccc2c(c1)OCCCO2	?	1.2%	·	0.3	i	·
CC(c1ccccc1)C1CC(=O)N(c2ccc(C(=O)O)cc2)C1=O (stereo not given)	3.4%	?	-7.5%	-0.9	-81.2%*	-1.0%
Cc1ccc(Cl)cc1N1CCN(C(=O)c2c(C)oc3ncnc(N4CCCCC4)c23)CC1	·	·	·	·	·	-1.3%
Cc1cccc(C2=NN(c3ccccc3)[C@@H](C(=O)N3CCOC3=O)[C@@H]2c2ccc(F)cc2)c1	8.5%	31.6µM*	·	0.2	i	-0.1%
CCCCNCCCCOc1ccccc1	-3.4%	-0.1%	-1.1%	-90.2*	·	0.8%
CCOC(=O)C(C)Sc1nc2c(c(=O)[nH]c(=O)n2C)n1CCc1ccccc1 (stereo not given)	-5.0%	2.2%	0.5%	-3.7	-102.6%*	1.9%
COc1ccc2[nH]cc(C(=O)CN3CCN(C/C=C/c4ccccc4)CC3)c2c1	·	1.6%	-11.4%	·	·	10µM*
O=C(Cn1cc2c(n1)CCCC2)NCCCN1CCN(Cc2ccccc2)CC1	-11.4%	-1.4%	5.0%	-0.1	i	-0.2%
COc1cc(NC(=O)Nc2cccc([N+](=O)[O-])c2)cc(OC)c1	7.5%	-0.8%	?	-52.9*	i	-0.1%
Cc1cnc(NC(=O)c2ccc3c(c2)C(=O)N(Cc2ccco2)C3=O)s1	0.0%	-7.9%	?	-1.7	-119.5%*	8.9%
Cc1ccc(S(=O)(=O)N(CC(=O)O)c2ccc(Cl)cc2)cc1	·	·	·	·	·	0.9%
CCCSc1cc(N2CCCC2)nc(-c2ccccc2)n1	2.8%	?	-5.0%	2.2	i	-1.1%
CC(=O)NC(O)C(=O)c1ccccc1 (stereo not given)	-0.6%	0.3%	7.1%	1.9	-109.1%*	-1.0%
O=C(COc1ccc(Br)cc1)N1CCOCC1	6.2%	1.1%	-6.4%	0.4	i	-0.8%
O=C1c2ccccc2C(=O)C1c1ccnc2ccccc12	-9.3%	-0.8%	?	0.3	-122.4%*	-2.7%
CCOC(=O)CSc1nc2c(cnn2-c2ccc(F)cc2)c(=O)[nH]1	-0.1%	1.4%	0.8%	-0.1	i	·
CC(=O)NC1C(=O)N(CCN2CCOCC2)c2ccc(Cl)cc21 (stereo not given)	3.4%	-6.5%	?	-30.0*	i	·
SMILES	uPA generation	Mm-Cpn inhibitor	MBNL1-CUG inh	CCT chaperon mod	Akt phos inh	Epigenetic derep
COc1ccc(OC)c(NC(=O)CN2C(=O)CSc3ccc(S(=O)(=O)N4CCCC4)cc32)c1	-4.9%	-1.1%	-7.5%	0.8	i	·
COc1ccc(CC(=O)NNC(=O)COc2ccc3ccccc3c2)cc1	10.2%	39.8µM*	·	0.2	i	0.0%
CCn1c(=N)c(C(=O)NC)cc2c(=O)n3cccc(C)c3nc21	-5.7%	-9.2%	?	-1.8	i	0.4%
COCC(C)NC(=O)C1CC(c2cccc(Br)c2)=NO1 (stereo not given)	-4.3%	2.5%	0.4%	-0.7	-111.0%*	0.8%
CCC(C)(C(=O)NC1CCCCC1)N(C(=O)CNC(C)=O)c1c(C)n(C)n(-c2ccccc2)c1=O (stereo not given)	5.0%	1.5%	2.4%	0.2	-131.4%*	2.2%
CN1CCN(c2nc3c(c(=O)[nH]c(=O)n3C)n2Cc2ccc([N+](=O)[O-])cc2)CC1	10.4%	1.1%	?	-76.1*	i	·
CCCCc1nn2c(=O)cc(COC(=O)c3ccc(NC(=O)C4CCCCC4)cc3)nc2s1	·	·	·	·	·	3.3%
Cc1cccc(-n2ncc3c(N4CCOCC4)ncnc32)c1	0.794µM*	0.1%	-0.4%	0.9	i	6.7%
CC(Oc1ccccc1)C(=O)N1CCN=C1SCc1ccccc1 (stereo not given)	-3.1%	?	-4.7%	-41.6*	i	-1.3%
COc1cc(Nc2nc3c(S(=O)(=O)c4ccc(C)c(C)c4)nnn3c3ccsc23)cc(OC)c1	·	·	·	·	·	13.0%
COc1cc(-c2nc3c[n+](CC(=O)c4ccccc4)ccc3n2C)cc(OC)c1OC	-0.3%	-0.3%	·	1.2	i	0.0%
O=S(=O)(N/N=C/c1ccc(Cl)cc1)c1ccc(Cc2ncc(C(F)(F)F)cc2Cl)s1	-1.2%	-1.2%	6.1%	-1.0	i	0.0%
CN(C)CCCO[C@@H]1[C@H]2OC(C)(C)O[C@H]2O[C@@H]1[C@H](O)CO	24.8%	-4.6%	·	-88.1*	i	·
Clc1ccccc1CN(Cc1ccco1)Cc1nnnn1C1CCCC1	-2.7%	-4.7%	?	-69.6*	i	0.0%
CC(=O)Nc1cccc(OCCCNC(=O)c2cccc3ccccc23)c1	-3.4%	5.8%	4.4%	-0.3	i	1.0%
C=CCOc1c(Cl)cc(CNc2ccc(C)c(Cl)c2)cc1OC	·	-0.9%	-1.7%	·	·	2.6%
Cc1ccc2[nH]c(=O)c(CN(Cc3ccco3)C(=O)N3CCOCC3)cc2c1	0.8%	-1.8%	-8.4%	-3.5	i	2.3%
COCCCNc1ncnc2c1cnn2-c1ccc(F)cc1	·	·	·	·	·	6.2%
CCOC(=O)c1c(NC(=O)CSc2nnc(-c3ccco3)o2)sc(C(C)=O)c1C	-12.3%	·	31.8%	-59.8*	i	0.7%
CSc1nsc(/C=C/Nc2ccc(F)cc2)c1C#N	-7.6%	-3.9%	·	-1.3	i	10µM*
CCN1CCc2c(OCC(=O)N3N=C(c4cccs4)CC3c3ccc(F)cc3)cccc2C1=O (stereo not given)	-13.1%	-0.6%	5.6%	0.5	i	-1.0%
